This note sets out measurements from PubChem BioAssay (NCATS).

The source made the active and inactive calls. The call rests on the fitted dose curve; in most records, active means well fitted curve in the direction sought with a large enough effect; inconclusive means small, poorly fitted or top-dose-only effect, or effect the other way, or another doubt; inactive means no such curve, though single readings can be large or run the other way.

A short description of the assay: qHTS of Nrf2 Activators: LOPAC Validation (AID 624149). The conditions noted are these: Nrf2/ARE reporter cell assay; series mostly up to 46.1 µM. From the text:
Many diseases have some form of oxidative stress injury and ties to inflammation, causing a host of problems for the patient. The antioxidant response element (ARE) plays an important role in alleviating the harmful effects of oxidative stress. The antioxidant response element (ARE) is a transcriptional regulatory element involved in the activation of genes coding for a number of antioxidant proteins and detoxifying enzymes. These enzymes work in concert to protect tissues from oxidative insults and chemical toxicities in human hepatocytes and immune cells. The protective effects of ARE activation are primarily triggered through Nrf2 (NF-E2-related factor) binding to and activating AREs. It is known that Nrf2 controls the production of over 250 antioxidant and detoxification proteins (Hu et al., 2006), thereby protecting tissues by increasing cellular antioxidant content and suppressing inflammatory signaling pathways. The transcription factor Nrf2 is a central link between oxidative chemicals, such as phenolic antioxidants and electrophilic compounds, and the activation of ARE. Nrf2 levels are constitutively low as a consequence of its interaction with Keap1, which targets its degradation (Zipper and Mulcahy, 2002). Electrophiles react with key cysteine residues in Keap1, releasing Nrf2 and allowing its translocation to the nucleus. Once within the nucleus, Nrf2 complexes with coactivators such as p300, and binds to the AREs to induce gene transcription of cytoprotective enzymes, resulting in the prevention of toxicity. Activation of Nrf2 protects tissues by increasing cellular antioxidant content and suppressing inflammatory signaling pathways. Identifying novel and potent Nrf2 activators by using the AREc32 cell line to detect ARE activation by small molecules will lead to the identification and development of probes to study protective pathways in multiple tissues. These specific probes are essential to study the ARE pathway, and eventually to determine whether this pathway does activate genes that could protect against a host of diseases, including cardiovascular diseases, obesity, diabetes, Alzheimer's, and Parkinson's disease.
This project's aim is to identify novel and potent Nrf2 activators by using the AREc32 cell line to detect ARE activation by small molecules, which will lead to the identification and development of probes to study the ARE pathway.
NIH Chemical Genomics Center [NCGC]
NIH Molecular Libraries Probe Centers Network [MLPCN]
Assay Submitter (PI): Curtis Klaassen, University of Kansas Medical Center
5 uL of 1000 cells/well of AREc32_Fluc cells are seeded into 1536-well plate in OPTI-MEM medium with 5% FBS. The plates are incubated overnight at 37 deg C with 5% CO2. Then through pin tool transfer, 23 nL of compounds are added to each well before a 24 hr incubation at 37 deg C with 5% CO2. After the addition of 2.5 uL of Steady-Glo. the plates are kept at RT for 30 min, before they are read on the ViewLux
(In general: Quantitative high-throughput screening tests each substance at several concentrations.)
As to `O=C(O)c1cc(=O)c2c(Cl)cc(Cl)cc2[nH]1`, the compound was classed as inactive.
Turning to `Cn1cc(C2=C(c3ccc(Cl)cc3Cl)C(=O)NC2=O)c2ccccc21`, the compound was classed as inactive.
Turning to `O=C(O)CCCC[C@@H]1CCSS1`, the compound was classed as inactive.
With `CC(N)C(=O)OC(C)(C)Cc1ccc(Cl)cc1` (stereo not given), the outcome was inactive.
In the case of `N.N.N.N.N.N.N.N.N.N.N.N.N.N.O.O.[Ru+4].[Ru+5].[Ru+5]`, the call was inactive.
In the case of `CCCCCC(O)c1cccc(OCc2ccc3ccccc3n2)c1` (stereo not given), the outcome was inactive.
As to `NCCCCCCCCCCN`, the outcome was inactive.
Consider `O=C(O)CC1CCCc2ccccc2C1O` (stereo not given), for which the call was inactive.
`COC1=C(OC)C(=O)c2ccccc2C1=O`: the compound was classed as inactive.
Turning to `CC(C)Cc1ccc([C@H](C)C(=O)O)cc1`, the call was inactive.
As for `CN(C)CCCO[C@@H]1[C@H]2OC(C)(C)O[C@H]2O[C@@H]1[C@H](O)CO`, the compound was classed as inactive.
`Nc1nc(SCc2ccc([N+](=O)[O-])cc2)c2ncn([C@@H]3O[C@H](CO)[C@@H](O)[C@H]3O)c2n1`: the result was inactive.
On to `CC12C(=O)OC(=O)C1(C)C1CCC2O1` (stereo not given), for which the outcome was inactive.
Then `Fc1cccc(/C=N/N=C/c2cccc(F)c2)c1`, with “inactive”.
Regarding `CCCCCCCCCCCCCCCCCC(=O)OC(CC(=O)O)C[N+](C)(C)C` (stereo not given), the compound was classed as inactive.
Regarding `CC(COc1ccc(/C=C/c2ccccc2)cc1)[N+](C)(C)C` (stereo not given), the result was inactive.
For `S=C(S)OC1CC2CC1C1CCCC21` (stereo not given), the call was inactive.
In the case of `O=c1[nH]c2cc([N+](=O)[O-])c([N+](=O)[O-])cc2[nH]c1=O`, the compound was classed as inactive.
Take `O=C1NC(=O)/C(=C/c2ccc3nccnc3c2)S1`: the result was inactive.
As for `CCCCCCCCCCCCCCCCCC(=O)NCC(COP(=O)([O-])OCC[N+](C)(C)C)OCC` (stereo not given), the outcome was inactive.
For `C=C[C@H]1CN2CC[C@@H]1C[C@@H]2[C@@H](O)c1ccnc2ccc(OC)cc12`, the result was inactive.
Take `C=C[C@@H]1CN2CC[C@@H]1C[C@H]2[C@H](O)c1ccnc2ccc(OC)cc12`: the outcome was inactive.
Then `C=CC(N)CCC(=O)O` (stereo not given), with “inactive”; and `CSc1ccccc1N1CCN(CCCCCC(=O)NC2CCCc3ccccc32)CC1` (stereo not given), with “inactive”.
Consider `C=CC(=O)c1ccc(CCCCCC)cc1`, for which the compound was called inactive.
In the case of `NC(=O)C(=O)O`, the compound was classed as inactive.
For the compound `CCOC(=O)C1=C(C)NC(C)=C(C(=O)OCC)C1c1c(F)c(F)c(F)c(F)c1F`, the compound was classed as inactive.
For `N#C/C(=C\c1ccc(O)c(O)c1)C(=O)NCCCc1ccccc1`, the outcome was inactive.
With `Nc1ncnc2c1ncn2[C@@H]1O[C@H](COP(=O)(O)CP(=O)(O)OP(=O)(O)O)[C@@H](O)[C@H]1O`, the result was inactive.
Then `CN1CCC[C@H]1c1cccnc1`, with “inactive”; and `CN1C2CC(OC(=O)[C@H](CO)c3ccccc3)CC1C1OC12` (stereo not given in full), with “inactive”; and `CC(C)CC(NP(=O)(O)O[C@@H]1O[C@@H](C)[C@H](O)[C@@H](O)[C@H]1O)C(=O)NC(Cc1c[nH]c2ccccc12)C(=O)O` (stereo not given in full), with “inactive”.
Turning to `O=C1O/C(=C/Br)CCC1c1cccc2ccccc12` (stereo not given), the outcome was inactive.
With `CNc1ncnc2c1ncn2[C@@H]1O[C@H](CO)[C@@H](O)[C@H]1O`, the result was inactive.
For `Cc1ccc(S(=O)(=O)/C=C/C#N)cc1`, the compound was called inactive.
Then `O=C(O)/C=C/C(O)c1ccc(Cl)cc1` (stereo not given), with “inactive”.
For `O=C(c1ccc(OCCCc2cnc[nH]2)cc1)C1CC1`, the compound was called inactive.
Take `CC1CN(S(=O)(=O)c2cccc3cnccc23)CCN1` (stereo not given): the compound was classed as inactive.
As for `CN(C)c1nc(N)c(C(=O)N=C(N)N)nc1Cl`, the compound was called inactive.
For `CCCCCCCCCCCCCCCCCCNC(=O)OCC(COP(=O)([O-])OCC[n+]1ccsc1)OC` (stereo not given), the compound was classed as inactive.
